The values below come from PubChem BioAssay (NCATS).

The nature of test [1]: qHTS for differential inhibitors of proliferation of Plasmodium falciparum line HB3 (AID 1886).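 Also: parasites grown with compound for 72 h before SYBR Green readout.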 Also: potency is read from the fitted curve at half-maximal effect. The settings on record: Potency: Plasmodium falciparum HB3 proliferation inhibition.
In test [2] the target is Ferritin light chain (Equus caballus) (UniProt P02791). The experiment in a line: qHTS Validation Assay for Identification of Novel General Anesthetics (AID 2323). Also: series mostly up to about 77 µM. The procedure, abridged:
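Competitive displacement of profluorescent 1-aminoanthracene (1-AMA, 50% saturated solution in PBS) from 10 uM horse-spleen apoferritin. Compounds incubated 10 min at room temperature; fluorescence read at 380 nm excitation/535 nm emission, normalized to free 1-AMA and complex, fitted with four-parameter Hill equation.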
(In general: qHTS replaces the single test concentration by a dilution series.)

Test [3] addresses ATP-dependent DNA helicase Q1 (Homo sapiens) (UniProt P46063). Kind of test: qHTS Validation Assay for Inhibitors of RecQ-Like Dna Helicase 1 (RECQ1) (AID 2353). The procedure, abridged: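 50 nM RECQ1T1 preincubated 15 min with compound in Tris pH 8.0 buffer with MgCl2, DTT, Tween-20 and 2.5 ug/ml poly(dI-dC); started with 200 nM TAMRA/BHQ-2 forked duplex and 2 mM ATP. Unwinding read as fluorescence (525/598 nm), two reads 2 h apart.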

In test [4] the target is RecQ-like DNA helicase BLM (Homo sapiens) (UniProt P54132). Kind of test: qHTS Validation Assay for Inhibitors of Bloom's syndrome helicase (BLM) (AID 2364). The procedure, abridged: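 50 nM BLM preincubated 15 min at room temperature with compound in pH 8.0 Tris buffer containing 2.5 ug/ml poly(dI-dC); started with 200 nM TAMRA/BHQ-2 forked duplex and 2 mM ATP (final). Unwinding read as TAMRA fluorescence increase, two reads 2 h apart.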
Chain of RecQ-like DNA helicase BLM (Homo sapiens) (P54132 whole entry, looked up): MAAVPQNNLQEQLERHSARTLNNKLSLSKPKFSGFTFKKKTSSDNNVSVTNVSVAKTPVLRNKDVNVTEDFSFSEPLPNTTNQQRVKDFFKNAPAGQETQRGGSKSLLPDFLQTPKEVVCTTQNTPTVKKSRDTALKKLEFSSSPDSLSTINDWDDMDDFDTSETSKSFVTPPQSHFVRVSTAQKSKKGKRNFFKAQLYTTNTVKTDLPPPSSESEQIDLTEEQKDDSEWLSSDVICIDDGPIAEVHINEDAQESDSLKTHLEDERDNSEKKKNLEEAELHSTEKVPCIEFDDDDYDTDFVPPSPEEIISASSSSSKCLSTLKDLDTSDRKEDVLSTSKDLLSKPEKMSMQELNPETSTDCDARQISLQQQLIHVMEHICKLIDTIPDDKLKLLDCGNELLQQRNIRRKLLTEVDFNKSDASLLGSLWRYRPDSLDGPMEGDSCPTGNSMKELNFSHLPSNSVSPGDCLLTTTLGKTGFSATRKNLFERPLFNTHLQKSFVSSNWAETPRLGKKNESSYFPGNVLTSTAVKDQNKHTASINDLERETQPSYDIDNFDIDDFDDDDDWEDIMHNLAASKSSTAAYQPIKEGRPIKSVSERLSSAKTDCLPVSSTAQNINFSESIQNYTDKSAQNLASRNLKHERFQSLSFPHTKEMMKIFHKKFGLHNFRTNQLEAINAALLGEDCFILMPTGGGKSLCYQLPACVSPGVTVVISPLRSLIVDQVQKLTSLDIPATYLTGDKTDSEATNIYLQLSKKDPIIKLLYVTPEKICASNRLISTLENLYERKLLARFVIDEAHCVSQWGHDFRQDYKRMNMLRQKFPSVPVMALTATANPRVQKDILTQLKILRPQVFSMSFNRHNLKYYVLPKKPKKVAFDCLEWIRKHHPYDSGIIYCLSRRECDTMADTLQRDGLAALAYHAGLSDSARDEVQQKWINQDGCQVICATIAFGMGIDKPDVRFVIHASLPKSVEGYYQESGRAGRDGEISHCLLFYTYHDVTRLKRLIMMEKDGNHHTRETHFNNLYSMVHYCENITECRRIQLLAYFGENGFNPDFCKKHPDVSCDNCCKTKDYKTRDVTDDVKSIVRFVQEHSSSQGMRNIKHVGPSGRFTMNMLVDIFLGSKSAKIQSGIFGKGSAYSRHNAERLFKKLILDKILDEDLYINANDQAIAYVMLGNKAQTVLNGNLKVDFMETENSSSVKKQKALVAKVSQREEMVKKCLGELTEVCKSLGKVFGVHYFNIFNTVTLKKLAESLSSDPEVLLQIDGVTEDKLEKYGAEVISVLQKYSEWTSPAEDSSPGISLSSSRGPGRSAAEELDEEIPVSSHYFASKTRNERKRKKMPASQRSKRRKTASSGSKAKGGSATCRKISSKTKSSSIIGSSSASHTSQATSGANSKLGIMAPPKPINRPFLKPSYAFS

Test [5] can be described thus: High Content Imaging Cell-Based qHTS for Inhibitors of the mTORC1 Signaling Pathway in MEF Cells (AID 2667).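 Also: Tsc2-/- p53-/- MEFs stably re-expressing wild-type Tsc2 exposed 24 h; series mostly up to about 38 µM.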 In outline: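 WT MEFs (Tsc2-/-, p53-/- re-expressing Tsc2), in DMEM + 10% FBS, were treated with compound for 24 h at 37 C. Cells were then fixed and stained for phospho-rpS6 Ser235/236 with propidium iodide as cell count. Values are % positive cells, with thresholds set against rapamycin-treated cells.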

Test [6] is described as follows: Cytometry Cell-Based qHTS for Inhibitors of the mTORC1 Signaling Pathway in MEF cells (AID 2668).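 Also: Tsc2-/- p53-/- mouse embryonic fibroblasts stably re-expressing wild-type Tsc2; percent cells positive for phospho-rpS6 Ser235/236 relative to propidium iodide stain; series mostly up to about 38 µM.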 In outline: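 WT MEFs (Tsc2-/-, p53-/- stably re-expressing WT Tsc2) in DMEM + 10% FBS received compounds 24 hrs after plating, for 24 hrs at 37 degree Celsius. Fixed cells stained with Alexa-488 anti-phospho-rpS6 Ser235/236 and propidium iodide; laser-scanning cytometry read-out.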

The nature of test [7]: Validation screen for inhibitors of Lassa infection (AID 463096; calls by dose curve).
The nature of test [8]: Validation screen for small molecules that induce DNA re-replication in MCF 10A normal breast cells (AID 463097). Also: nearly all actives have a fitted effect of over 60% in size. The procedure, abridged:
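Readout: Hoechst nuclear fluorescence intensity, 405 ex / 500-530 em, by scanning plate imager; re-replication scored as increase in nuclei with elevated DNA content. Cells exposed to compound 48 hr, 37 C, 5% CO2 beforehand.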

For test [9], the target named is Ubiquitin carboxyl-terminal hydrolase 2 (Homo sapiens) (UniProt O75604). The experiment in a line: qHTS Validation Assay for Inhibitors of Ubiquitin-specific Protease USP2a Using CHOP2 as the Reporter (AID 463106). The procedure, abridged: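 USP2 core (10 nM final) was preincubated with compound 30 min at RT in pH 8.0 Tris/CaCl2/beta-ME/CHAPS buffer. Ub-CHOP2 and reporter substrate (25 nM final each) were then added, with fluorescence (Ex 485/Em 531) read after 60 min. Data were normalized to NEM full inhibition and fitted to concentration-response curves.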
Chain of Ubiquitin carboxyl-terminal hydrolase 2 (Homo sapiens) (O75604 whole entry, looked up): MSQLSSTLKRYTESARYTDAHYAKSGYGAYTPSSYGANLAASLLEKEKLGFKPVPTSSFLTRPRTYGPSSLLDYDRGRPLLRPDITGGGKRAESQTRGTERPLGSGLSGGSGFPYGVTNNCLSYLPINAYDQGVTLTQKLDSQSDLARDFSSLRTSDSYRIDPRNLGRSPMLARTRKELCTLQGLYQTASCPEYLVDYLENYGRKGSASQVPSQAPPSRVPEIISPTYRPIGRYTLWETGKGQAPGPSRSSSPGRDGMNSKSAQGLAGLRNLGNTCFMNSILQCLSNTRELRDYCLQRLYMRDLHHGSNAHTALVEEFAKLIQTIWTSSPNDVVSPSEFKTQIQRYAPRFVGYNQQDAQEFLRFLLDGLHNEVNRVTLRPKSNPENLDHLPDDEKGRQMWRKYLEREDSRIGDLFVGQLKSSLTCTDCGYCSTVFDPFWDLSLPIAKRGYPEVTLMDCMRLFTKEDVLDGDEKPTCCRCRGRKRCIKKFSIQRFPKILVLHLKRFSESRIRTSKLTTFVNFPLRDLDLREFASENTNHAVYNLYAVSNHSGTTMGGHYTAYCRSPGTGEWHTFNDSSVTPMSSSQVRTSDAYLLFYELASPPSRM

The target in test [10] is DNA polymerase III PolC-type (Bacillus subtilis (strain 168)) (UniProt P13267). The experiment in a line: qHTS Validation Assay for the Inhibitors of DNA Replication in Gram-Positive Bacteria (AID 485295).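 Also: PicoGreen fluorescence of double-stranded DNA made on primed circular M13 template; series mostly up to about 57 µM.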 The procedure, abridged: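 Reconstituted B. subtilis holoenzyme (Pol III, beta clamp, SSB, primase) was preincubated with compound at room temperature, then given single-stranded circular M13Gori plus dNTPs and NTPs. EDTA-containing PicoGreen stopped the reaction, and dsDNA product was read by fluorescence.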
Chain of DNA polymerase III PolC-type (Bacillus subtilis (strain 168)) (P13267 whole entry, looked up): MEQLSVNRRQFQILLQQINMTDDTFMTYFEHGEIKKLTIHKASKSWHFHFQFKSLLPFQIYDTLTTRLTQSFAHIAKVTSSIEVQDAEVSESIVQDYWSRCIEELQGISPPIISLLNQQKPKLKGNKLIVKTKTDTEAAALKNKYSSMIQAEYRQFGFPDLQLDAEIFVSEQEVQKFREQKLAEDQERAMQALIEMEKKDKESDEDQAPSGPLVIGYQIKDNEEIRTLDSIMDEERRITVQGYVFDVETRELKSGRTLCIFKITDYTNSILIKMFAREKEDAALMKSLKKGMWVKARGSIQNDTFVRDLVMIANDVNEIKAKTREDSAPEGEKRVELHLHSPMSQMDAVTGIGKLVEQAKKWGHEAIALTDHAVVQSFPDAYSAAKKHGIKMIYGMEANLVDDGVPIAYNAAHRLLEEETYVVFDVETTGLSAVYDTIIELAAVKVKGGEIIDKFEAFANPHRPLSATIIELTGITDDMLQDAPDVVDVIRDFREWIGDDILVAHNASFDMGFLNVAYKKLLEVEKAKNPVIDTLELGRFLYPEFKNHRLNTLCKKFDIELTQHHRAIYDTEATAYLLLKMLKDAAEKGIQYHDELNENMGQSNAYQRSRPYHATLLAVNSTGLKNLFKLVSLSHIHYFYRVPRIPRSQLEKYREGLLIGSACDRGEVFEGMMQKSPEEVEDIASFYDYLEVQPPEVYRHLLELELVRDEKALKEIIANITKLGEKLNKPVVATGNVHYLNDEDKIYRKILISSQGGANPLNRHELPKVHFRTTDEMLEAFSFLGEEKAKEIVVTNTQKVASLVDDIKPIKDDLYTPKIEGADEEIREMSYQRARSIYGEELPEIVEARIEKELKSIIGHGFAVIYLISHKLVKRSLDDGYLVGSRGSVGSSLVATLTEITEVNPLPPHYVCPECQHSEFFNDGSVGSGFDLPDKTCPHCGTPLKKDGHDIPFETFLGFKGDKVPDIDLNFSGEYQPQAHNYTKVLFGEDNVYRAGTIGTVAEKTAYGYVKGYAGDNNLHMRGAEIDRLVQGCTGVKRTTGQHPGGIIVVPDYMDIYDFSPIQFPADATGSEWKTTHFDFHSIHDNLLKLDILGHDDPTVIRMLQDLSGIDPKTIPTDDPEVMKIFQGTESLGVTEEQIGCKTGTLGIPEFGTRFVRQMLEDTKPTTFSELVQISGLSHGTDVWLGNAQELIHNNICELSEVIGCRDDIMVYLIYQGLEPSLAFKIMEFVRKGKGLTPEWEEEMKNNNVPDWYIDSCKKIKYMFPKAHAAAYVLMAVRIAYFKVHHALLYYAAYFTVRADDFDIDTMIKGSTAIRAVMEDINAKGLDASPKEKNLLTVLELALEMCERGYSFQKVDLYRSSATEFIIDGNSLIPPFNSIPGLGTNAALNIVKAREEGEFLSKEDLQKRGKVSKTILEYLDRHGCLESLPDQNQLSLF

For test [11], the target named is Tumor susceptibility gene 101 protein (Homo sapiens) (UniProt Q99816). The experiment in a line: qHTS Validation Assay for Iinhibitors of HIV-1 Budding by Blocking the Interaction of PTAP/TSG101 (AID 485342; calls by dose curve). In outline:
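Tsg101 binding domain (10 uM final) in pH 7.5 HEPES/NaCl/Tween 20/EDTA/TCEP buffer was mixed with pin-transferred compounds, then FITC-labeled PTAP peptide (50 nM final) was added; after 20 min at r.t., fluorescence polarization was read.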

Test [12] is described as follows: qHTS Validation Assay to Find Inhibitors of Chronic Active B-Cell Receptor Signaling (AID 485345; active = well fitted curve in the direction sought with a large enough effect in the main read-out, with a control signal flat, not every such curve was filed as active). In outline:
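TMD8 ABC-DLBCL cells stably carrying doxycycline-inducible IkappaBalpha–green luciferase fusion plus unfused red luciferase; compounds 46 uM to 3 nM, 4 h at 37C with doxycycline. Corrected green/red luminescence ratio normalized to 10 uM MG-132 and basal cell wells; curves fitted.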

Test [13] deals with ATP-dependent 6-phosphofructokinase (Trypanosoma brucei brucei) (UniProt O15648). The experiment in a line: qHTS Validation Assay to Find Inhibitors of T. brucei phosphofructokinase (AID 485368). Also: potency is read from the fitted curve at half-maximal effect. In outline:
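Activity was normalized between 1x (1.25 nM) PFK wells as no inhibition and enzyme-free wells as full inhibition, from luminescence after ADP-Glo detection of ADP made from 0.5 mM F6P and 0.1 mM ATP over 45 min.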

Test [14] is described as follows: Cytometric Cell-Based qHTS for Inhibitors of the mTORC1 Signaling Pathway in MEF (Tsc2-/-, p53-/-) Cells (AID 2660).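 Also: percent of cells above a phospho-rpS6 to PI ratio cutoff in each well; series mostly up to about 38 µM.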 In outline: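 Percent of cells positive for normalized phospho-S6 staining is reported, with the cutoff set from rapamycin (7.5 nM) versus DMSO wells. Tsc2-/-, p53-/- MEFs received compound for 24 hrs.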
The nature of test [15]: High Content Imaging Cell-Based qHTS for Inhibitors of the mTORC1 Signaling Pathway in MEF (Tsc2-/-, p53-/-) Cells (AID 2666). In outline: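 Phospho-rpS6 (Ser235/236) immunofluorescence, normalized and scored as % positive cells using rapamycin and DMSO controls, was read in empty-vector Tsc2-/-, p53-/- MEFs after 24 h compound exposure at 37 C; propidium iodide counted cells.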

Test [16] deals with Beta-2 adrenergic receptor (Homo sapiens) (UniProt P07550). The experiment in a line: qHTS validation assay of beta-arrestin-biased ligands of beta2-adrenergic receptor (AID 485366). In outline:
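Luminescence from a tTA-responsive luciferase, induced when recombinant beta-arrestin is recruited to recombinant beta2-AR, served as the agonism signal. Cells were exposed to compound for 18 hr at 37 degrees C; titrations spanned up to 46 microM.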

Records with an inconclusive call do not appear. The source made the active and inactive calls. Unless noted, calls follow the shape of the dose curve; as a rule, active = well fitted curve in the direction sought with a large enough effect; inconclusive = small, poorly fitted or top-dose-only effect, or another doubt; inactive = no such curve, though single readings can be large; an effect the other way counts as inactive or inconclusive.

Chain of ATP-dependent 6-phosphofructokinase (Trypanosoma brucei brucei) (O15648 whole entry, looked up): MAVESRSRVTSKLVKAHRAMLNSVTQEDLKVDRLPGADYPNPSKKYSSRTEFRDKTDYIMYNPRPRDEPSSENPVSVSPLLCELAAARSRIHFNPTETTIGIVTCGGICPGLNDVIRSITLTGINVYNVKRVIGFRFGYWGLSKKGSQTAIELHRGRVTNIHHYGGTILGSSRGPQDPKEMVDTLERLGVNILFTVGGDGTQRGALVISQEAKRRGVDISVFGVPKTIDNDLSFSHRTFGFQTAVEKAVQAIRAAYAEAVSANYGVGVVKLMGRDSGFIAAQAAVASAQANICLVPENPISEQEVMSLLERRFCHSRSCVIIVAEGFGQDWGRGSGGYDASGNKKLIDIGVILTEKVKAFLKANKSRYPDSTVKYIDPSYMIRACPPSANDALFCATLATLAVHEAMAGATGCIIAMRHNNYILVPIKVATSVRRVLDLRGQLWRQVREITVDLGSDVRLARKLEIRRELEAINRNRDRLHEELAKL
Chain of Tumor susceptibility gene 101 protein (Homo sapiens) (Q99816 whole entry, looked up, the tested form may be a part): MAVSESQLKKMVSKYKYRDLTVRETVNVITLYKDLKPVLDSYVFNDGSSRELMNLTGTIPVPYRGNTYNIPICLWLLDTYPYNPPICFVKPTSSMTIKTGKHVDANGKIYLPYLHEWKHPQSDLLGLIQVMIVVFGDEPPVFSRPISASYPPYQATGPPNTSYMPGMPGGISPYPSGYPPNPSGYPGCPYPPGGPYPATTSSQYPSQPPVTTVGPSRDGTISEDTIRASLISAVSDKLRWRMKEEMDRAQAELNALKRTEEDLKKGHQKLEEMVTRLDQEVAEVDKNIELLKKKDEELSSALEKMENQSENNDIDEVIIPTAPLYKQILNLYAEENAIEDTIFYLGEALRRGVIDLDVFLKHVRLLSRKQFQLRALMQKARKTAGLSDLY
Chain of Ferritin light chain (Equus caballus) (P02791 2-175 limits assumed): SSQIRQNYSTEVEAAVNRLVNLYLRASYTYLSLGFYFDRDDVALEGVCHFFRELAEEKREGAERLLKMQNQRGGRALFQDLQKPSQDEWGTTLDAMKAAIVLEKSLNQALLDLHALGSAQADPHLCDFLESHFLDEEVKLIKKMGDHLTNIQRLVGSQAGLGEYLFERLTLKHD
Chain of Beta-2 adrenergic receptor (Homo sapiens) (P07550 whole entry, looked up): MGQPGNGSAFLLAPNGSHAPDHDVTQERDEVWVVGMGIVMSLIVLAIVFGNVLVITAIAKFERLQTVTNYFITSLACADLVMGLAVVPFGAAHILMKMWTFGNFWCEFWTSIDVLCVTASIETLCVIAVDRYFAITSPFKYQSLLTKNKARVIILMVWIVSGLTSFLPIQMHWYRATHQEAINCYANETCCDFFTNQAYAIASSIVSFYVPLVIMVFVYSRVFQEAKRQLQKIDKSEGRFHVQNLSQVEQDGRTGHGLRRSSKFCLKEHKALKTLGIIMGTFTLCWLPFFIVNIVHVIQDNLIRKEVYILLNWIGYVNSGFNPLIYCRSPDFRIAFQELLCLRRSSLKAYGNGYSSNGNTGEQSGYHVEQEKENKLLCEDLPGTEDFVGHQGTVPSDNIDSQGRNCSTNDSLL

For `COc1cc(CC(C)N)c(OC)cc1I` (stereo not given), the Potency entry in test [1], in test [3], in [4], in test [5], in test [6] and in test [7] was “inactive” throughout. In addition, the Potency result in test [8], in [9], in test [10], in test [12] and in test [13] was “inactive” throughout. Moreover, the result in test [2] and in test [11] was inactive.

With `NCC(O)c1cc(O)c(O)cc1F` (stereo not given), the Potency entry in test [1], in [3], in [14], in test [15], in test [5] and in test [7] was “inactive” throughout. The Potency result in [8], in [9], in test [10] and in test [12] was “inactive” throughout. Moreover, the compound was called inactive in test [2] and in test [11]. For the same compound, the Potency in [13] is 4.78 µM (active).

As to `COc1ccc2[nH]cc(CCN)c2c1`, the Potency entry in test [1], in test [3], in test [14], in [5], in [6] and in test [7] was “inactive” in each case. Further, the Potency entry in [8], in test [9], in test [10] and in test [12] was “inactive” throughout. Also, the outcome in test [2] and in test [11] was inactive.

`CCOC(=O)c1ncn2c1[C@@H]1CCCN1C(=O)c1cc(OC)ccc1-2`: the Potency result in test [1], in test [3], in test [4], in [15], in test [5] and in test [6] was “inactive” each time. Moreover, the Potency entry in test [7], in [8], in [9], in [10], in test [12] and in [13] was “inactive” throughout. The compound was classed as inactive in [2], in [11] and in test [16].

In the case of `N[C@@H](CCl)C(=O)O`, the Potency entry in test [1], in [3], in test [14], in test [15], in [5] and in test [7] was “inactive” throughout. The Potency entry in test [8], in [9], in test [10], in [12] and in test [13] was “inactive” in each case. Also, the result in test [2], in test [11] and in [16] was inactive.

Regarding `Nc1ccc(CCN2CCN(c3cccc(C(F)(F)F)c3)CC2)cc1`, the Potency entry in test [1], in test [3], in [14], in [15], in [5] and in test [7] was “inactive” throughout. For the same compound, the Potency entry in [8], in [9], in test [10], in test [12] and in test [13] was “inactive” in each case. Besides, the compound was called inactive in test [2] and in [16].

On to `COc1ccc(OC)c(C(O)C(C)N)c1` (stereo not given), for which the Potency entry in test [1], in test [3], in test [14], in [15], in test [5] and in test [6] was “inactive” throughout. Besides, the Potency entry in [7], in test [8], in [9], in test [10] and in [12] was “inactive” in each case. In addition, the compound was called inactive in [2] and in test [16].

`OCc1cnc[nH]1`: in [1], the Potency was 10 µM (active). For the same compound, the compound was classed as inactive in [2] and in test [11]. The Potency result in [3], in test [4], in [15], in test [5], in test [7] and in test [8] was “inactive” in each case. For the same compound, the Potency result in [9], in test [10] and in test [12] was “inactive” each time.

With `CCCN(CCC)[C@@H]1CCc2cccc(O)c2C1`, the Potency in [1] was 10 µM (active). Also, the compound was called inactive in [2], in [11] and in test [16]. Besides, the Potency entry in [3], in test [4], in test [14], in [15], in test [5] and in test [7] was “inactive” each time. The Potency entry in [8], in [9], in test [10], in test [12] and in test [13] was “inactive” throughout.
